The record followed here is ChEMBL document CHEMBL4513146, “CO-ADD screening of Karazin Kharkiv National University (Ukraine) compounds”.

Measured potencies and affinities stand elsewhere.

The experiment has as its system Candida albicans. To be noted: Concentration 32 ug.mL-1; ASSAY_TEST Inhibition of Fungal Growth; detection method Absorption (OD530).
In general, Inhibition refers to the drop in the measured response relative to a control, in per cent. `Cc1ccc(-c2cc3c4nn(CC(=O)NCc5ccc(Cl)cc5)c(=O)n4ccn3n2)cc1C`: the Inhibition is 2%. Under `CC(C)c1nnc2c(SCC(=O)N3CCN(c4ccccc4F)CC3)nc3ccccc3n12` stands -5.14%. Consider `Cc1c(Cl)cccc1NC(=O)CSc1nc2ccccc2n2c(C)nnc12`, for which the Inhibition is listed as 0.95%. The result for `CCc1nnc2c(S(=O)(=O)N(Cc3cccc(F)c3)c3cccc(C)c3)cccn12` reads 0.97%; that for `CC(C)c1nnc2c(=O)n(CC(=O)Nc3cccc(C#N)c3)c3ccccc3n12`, 2.88%.

Consider `O=C(CCc1nnc2c(N3CCCCC3)nc3ccccc3n12)NCc1ccc(Br)cc1`, for which the Inhibition was determined as 2.54%. Under `Cc1ccc(-c2cc3c4nn(CC(=O)Nc5ccc(F)cc5Cl)c(=O)n4ccn3n2)cc1` stands 1.88%; under `COc1cccc(-n2ccn3c(SCc4ccccc4C)nnc3c2=O)c1`, 2.6%; under `CCC(Sc1nnc2c(=O)n(-c3ccccc3)ccn12)C(=O)Nc1ccc(OC)cc1OC` (stereo not given), 2.91%. In the case of `COc1ccc(-c2cc3c4nnc(SCC(=O)NCc5ccc(Cl)cc5)n4ccn3n2)cc1`, the Inhibition was -0.75%. Under `CCc1cccc(NC(=O)CSc2nnc3c(=O)n(-c4cccc(OC)c4)ccn23)c1` stands 13.59%.

Regarding `Cc1ccc(Oc2nccn3c(=O)n(CC(=O)Nc4ccc(Br)cc4)nc23)cc1`, the Inhibition stood at 10.23%.

As to `Cc1ccc(NC(=O)CSc2nc3ccccc3n3c(C)nnc23)c(Br)c1`, the Inhibition was 22.27%. The result for `CCCCc1ccc(NC(=O)CSc2nc3ccccc3n3c(CC)nnc23)cc1` reads 1.28%. Regarding `O=C(CSc1nc2ccccc2n2cnnc12)NCc1ccccc1Cl`, the Inhibition is listed as 0.3%.
